Screening results from PubChem.
KKLEB cytotox – CF airway cell cytotoxicity counter-screen. actives 0.36% (n = 360,000). KKLEB CF airway cells viability, ATPlite luminescence, overnight; hits give low values; cells stimulated with P. aeruginosa culture filtrate. activity change (cytotoxicity), % at 5 µM;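 active = corrected activity change at or below -50% at 5 µM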
TROY signal inh – blocks TROY-dependent signaling in reporter cells; Q293 LMP1-TROYcd NF-kB luciferase reporter, 4 h; inhibition, % at 10 µM; actives 0.98% (n = 360,000); AID 1347056;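 active = compounds whose plate-normalised and pattern-corrected inhibition of the luciferase reporter signal at the single screening dose is 50% or more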
TWEAK Fn14 block – TWEAK-Fn14 signaling inhibition; TWEAK-stimulated Fn14 reporter cells, luciferase luminescence, 8 h; inhibition, % at 10 µM; actives 2% (n = 360,000); in the data active = inhibition above about 50%
HIF-2a inh – HIF-2a inhibition; 786-0 RCC cells HIF-2a reporter, luciferase luminescence, overnight; actives 0.72% (n = 360,000); inhibition, % at 18.8 µM;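 active = inhibition of the luminescence signal of 40% or more relative to plate controls, in a single-dose primary screen at 18.75 µM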
Peg3 prom inh-1 – Peg3 promoter activity inhibition | HeLa PEG-Prom luciferase reporter, luminescence, overnight | inhibition, % at 20 µM | actives 1.7% (n = 360,000) | AID 588405;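 active = inhibition of at least 50% at 20 µM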
CF NFkB inh – cystic fibrosis NF-kB activation inhibition; AID 588850; KKLEB NF-kB-GFP reporter, PAF-induced, GFP fluorescence overnight; actives 0.86% (n = 360,000); inhibition, % at 5 µM;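 active = at least 50% inhibition at 5 µM, scaled per plate between neutral and stimulator controls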;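 also: PAF is a Pseudomonas aeruginosa culture filtrate used as stimulus; plate controls were PAF-stimulated DMSO wells for no effect and unstimulated DMSO wells for full effect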
Peg3 prom inh-2 – Peg3 promoter inhibition confirmation; shares compounds with Peg3 prom inh-1; HeLa PEG-Prom luciferase reporter, luminescence, overnight; inhibition, % at 20 µM; actives 84% (n = 1,300); AID 602417;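 active = at 20 µM dose, 40% or more inhibition averaged across four replicates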
* hit, by the source's call; . = no result given. An excerpt weighted towards active compounds, which were near 4% of everything screened.

SMILES | KKLEB cytotox | TROY signal inh | TWEAK Fn14 block | HIF-2a inh | Peg3 prom inh-1 | CF NFkB inh | Peg3 prom inh-2
Nc1c(N(CCC2=CCCCC2)C(=O)Cc2ccc(F)cc2)c(=O)[nH]c(=O)n1Cc1ccccc1 | -10 | -8 | 13 | 3 | 7 | 27 | .
CC(C)CNS(=O)(=O)c1cc(C(=O)OCC(=O)N(C)C2CCS(=O)(=O)C2)c(Cl)cc1Cl (stereo not drawn) | 0 | 8 | -11 | 10 | -9 | 8 | .
COc1cc(/C=C/[N+](=O)[O-])ccc1OC(=O)/C=C/c1ccc(F)cc1 | -4 | -1 | -8 | 8 | 103* | -30 | 52*
O=C(Nc1nc(-c2ccc3ccccc3c2)cs1)c1ccc(N2C(=O)CCC2=O)cc1 | -12 | 1 | -40 | -9 | 56* | 18 | 17
O=C1C(Cl)=C(N2CCC(C(=O)O)CC2)C(=O)c2ccccc21 | 1 | 12 | 14 | -7 | 5 | 14 | .
CC(C)n1cc(CN2CCC(C(=O)Nc3cccc(-c4cccc(Cl)c4)c3)CC2)cn1 | -19 | 6 | -19 | 16 | 111* | 12 | 98*
COC(=O)c1cc(Cl)cc2c(CCO)c[nH]c12 | 13 | -2 | -12 | -16 | -16 | -23 | .
O=C(NCc1cccnc1)C1CC(c2ccc(Cl)c(Cl)c2)=NO1 (stereo not drawn) | -12 | 6 | 11 | 1 | 21 | 11 | .
CCOC(=O)c1cnc2c(cnn2C)c1NCCCN(C)C | 0 | -4 | -15 | 1 | 62* | -17 | 56*
Cc1cccc(C)c1-c1ccc(CN2C(CC(C)C)C(=O)N(Cc3cn(CCO)nn3)CCS2(=O)=O)cc1 (stereo not drawn) | 2 | 37 | 37 | -10 | 58* | 39 | .
COCc1ccc(CN2CCC(C(=O)Nc3cccc(-c4cccc(Cl)c4)c3)CC2)o1 | -9 | 19 | -15 | 34 | 103* | 15 | 99*
CC(C)(C)OC(=O)N1CCC(C(=O)Nc2ccc(C(=O)NCc3ccccc3)cc2)CC1 | 5 | 20 | 7 | 4 | 3 | -6 | .
CCOc1cccc2sc(N(CCCN(C)C)C(=O)c3ccc(S(=O)(=O)N(C)Cc4ccccc4)cc3)nc12 | -26 | 8 | 8 | 3 | 98* | 26 | 95*
CN(C(=O)CSc1ncnc2sc3c(c12)CCC3)C1CCS(=O)(=O)C1 (stereo not drawn) | 2 | -2 | 0 | 12 | 6 | -32 | .
CC1CCCC(C)N1C(=C(Cl)Cl)C(=C1SCCS1)[N+](=O)[O-] (stereo not drawn) | -28 | -4 | 13 | 30 | 71* | 26 | 59*
COCCn1c(-c2ccc(-c3ccc([N+](=O)[O-])cc3Br)o2)nc2c1c(=O)[nH]c(=O)n2CC(C)C | -6 | -3 | 13 | 18 | 52* | 19 | 30
O=C1c2ccccc2C(=O)C12OC2c1ccc(Cl)cc1Cl (stereo not drawn) | -68* | 21 | 72* | -14 | 99* | 96* | 51*
CC(C)(C)c1ccc(OCC(=O)NNC(=O)C2CCCO2)cc1 (stereo not drawn) | 7 | 17 | 2 | 4 | -8 | -3 | .
CC1CCCCN1S(=O)(=O)c1ccc(C(=O)N(CCCN(C)C)c2nc3ccc(Br)cc3s2)cc1 (stereo not drawn) | -27 | -29 | -42 | -27 | 81* | 8 | 93*
CC1(C)Cc2nc(-c3ccccc3)nc(SCC(O)CO)c2CO1 (stereo not drawn) | -12 | 1 | -2 | 23 | 17 | 0 | .
O=C(COC(=O)C1CCN(c2ccc(C(F)(F)F)cn2)CC1)c1ccccc1 | 3 | -9 | 4 | -2 | 7 | 8 | .
CCc1ccc2c(c1)Sc1ccccc1CC2N1CCN(C)CC1 (stereo not drawn) | -16 | -60 | -7 | 9 | 55* | 10 | 77*
O=C1CC(=C(c2ccccc2)c2ccccc2)C(=O)N1CCCCN1CCN(c2cccc(Cl)c2)CC1 | 4 | 7 | 30 | 28 | 50* | 7 | .
COc1ccc(NC(=O)CCN2C(=O)c3ccccc3C2=O)c(OC)c1 | -1 | -3 | 2 | 13 | 15 | 21 | .
Cc1ccc(S(=O)(=O)N2CCN(C(=O)CCc3c[nH]c4ccccc34)CC2)cc1 | -15 | -9 | 10 | 6 | -2 | -40 | .
CCCCC1CC(C)(C(=O)CSc2nc3ccccc3s2)OC1=O (stereo not drawn) | 9 | 14 | 8 | -10 | -16 | -10 | .
CC(=O)N(c1ccccc1)c1c(F)c(F)c(F)c(F)c1F | 4 | -8 | 2 | 13 | 7 | 8 | .
CC(=O)Nc1ccc(NC(=O)COc2ccc3c(c2)CCC3)cc1 | 1 | -12 | -2 | -4 | -10 | 13 | .
